Key:
[1] = biological target: MAP/microtubule affinity-regulating kinase 3 (Homo sapiens) (UniProt P27448); details: at 1 µM;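 also: reported values are averaged percent inhibition of MARK3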
[2] = biological target: T1, MAP/microtubule affinity-regulating kinase 4 (Homo sapiens) (UniProt Q96L34); details: at 0.1 µM
T1 sequence (whole entry): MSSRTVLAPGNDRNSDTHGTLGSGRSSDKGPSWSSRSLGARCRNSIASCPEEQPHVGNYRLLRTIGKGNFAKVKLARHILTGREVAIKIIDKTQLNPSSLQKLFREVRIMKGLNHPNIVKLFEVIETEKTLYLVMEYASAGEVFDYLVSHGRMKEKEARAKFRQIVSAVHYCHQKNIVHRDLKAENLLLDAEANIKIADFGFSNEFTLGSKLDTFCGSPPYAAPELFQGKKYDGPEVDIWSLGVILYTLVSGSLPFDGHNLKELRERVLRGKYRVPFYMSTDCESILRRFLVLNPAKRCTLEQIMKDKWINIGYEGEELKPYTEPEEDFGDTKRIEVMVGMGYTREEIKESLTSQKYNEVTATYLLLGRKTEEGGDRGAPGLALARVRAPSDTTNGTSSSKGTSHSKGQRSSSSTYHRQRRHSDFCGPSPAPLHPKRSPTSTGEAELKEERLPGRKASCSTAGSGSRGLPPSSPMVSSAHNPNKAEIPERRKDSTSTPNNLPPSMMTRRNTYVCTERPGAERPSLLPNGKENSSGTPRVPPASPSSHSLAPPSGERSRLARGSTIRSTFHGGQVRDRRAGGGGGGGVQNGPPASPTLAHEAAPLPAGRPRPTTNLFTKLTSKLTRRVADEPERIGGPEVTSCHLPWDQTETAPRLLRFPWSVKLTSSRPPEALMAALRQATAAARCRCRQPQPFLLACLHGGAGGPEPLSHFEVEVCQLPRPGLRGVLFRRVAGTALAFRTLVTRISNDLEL

[3] = biological target: T1, MAP/microtubule affinity-regulating kinase 4 (Homo sapiens); details: at 1 µM
[4] = biological target: Maternal embryonic leucine zipper kinase (Homo sapiens) (UniProt Q14680); details: at 0.1 µM
Maternal embryonic leucine zipper kinase (Homo sapiens), sequence (Q14680 whole entry, looked up): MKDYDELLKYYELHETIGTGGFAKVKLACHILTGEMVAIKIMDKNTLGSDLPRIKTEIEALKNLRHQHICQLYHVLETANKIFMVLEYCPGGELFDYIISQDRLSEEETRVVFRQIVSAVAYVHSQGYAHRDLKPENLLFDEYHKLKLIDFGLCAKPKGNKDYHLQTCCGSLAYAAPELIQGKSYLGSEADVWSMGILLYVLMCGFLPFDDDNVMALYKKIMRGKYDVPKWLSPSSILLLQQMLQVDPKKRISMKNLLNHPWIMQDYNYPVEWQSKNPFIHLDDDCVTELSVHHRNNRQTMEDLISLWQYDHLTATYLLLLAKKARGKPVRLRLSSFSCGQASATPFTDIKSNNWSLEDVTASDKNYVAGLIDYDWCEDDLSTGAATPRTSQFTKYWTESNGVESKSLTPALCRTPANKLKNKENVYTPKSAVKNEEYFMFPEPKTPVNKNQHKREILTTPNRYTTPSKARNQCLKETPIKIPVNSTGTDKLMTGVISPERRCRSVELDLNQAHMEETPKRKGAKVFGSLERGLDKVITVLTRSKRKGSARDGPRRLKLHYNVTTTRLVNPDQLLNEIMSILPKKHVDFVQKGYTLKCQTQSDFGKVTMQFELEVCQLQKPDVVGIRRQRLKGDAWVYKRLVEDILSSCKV

[5] = biological target: Maternal embryonic leucine zipper kinase (Homo sapiens) (UniProt Q14680); details: at 1 µM
[6] = biological target: MAP kinase-interacting serine/threonine-protein kinase 1 (Homo sapiens) (UniProt Q9BUB5); details: at 0.1 µM
MAP kinase-interacting serine/threonine-protein kinase 1 (Homo sapiens), sequence (Q9BUB5 whole entry, looked up): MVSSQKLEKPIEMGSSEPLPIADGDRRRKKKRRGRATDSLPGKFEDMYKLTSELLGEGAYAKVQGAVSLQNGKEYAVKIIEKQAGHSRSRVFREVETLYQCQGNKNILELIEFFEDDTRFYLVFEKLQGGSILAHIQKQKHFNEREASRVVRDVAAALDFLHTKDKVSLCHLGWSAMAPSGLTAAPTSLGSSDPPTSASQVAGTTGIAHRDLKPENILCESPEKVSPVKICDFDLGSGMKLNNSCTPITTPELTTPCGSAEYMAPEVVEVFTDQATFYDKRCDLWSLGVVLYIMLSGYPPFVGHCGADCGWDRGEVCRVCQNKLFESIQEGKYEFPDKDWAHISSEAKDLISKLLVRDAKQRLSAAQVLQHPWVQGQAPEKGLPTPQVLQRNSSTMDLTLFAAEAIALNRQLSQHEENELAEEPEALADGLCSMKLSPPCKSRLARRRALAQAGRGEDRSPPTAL

[7] = biological target: MAP kinase-interacting serine/threonine-protein kinase 1 (Homo sapiens) (UniProt Q9BUB5); details: at 1 µM
[8] = biological target: MAP kinase-interacting serine/threonine-protein kinase 2 (Homo sapiens) (UniProt Q9HBH9); details: at 0.1 µM
MAP kinase-interacting serine/threonine-protein kinase 2 (Homo sapiens), sequence (Q9HBH9 whole entry, looked up): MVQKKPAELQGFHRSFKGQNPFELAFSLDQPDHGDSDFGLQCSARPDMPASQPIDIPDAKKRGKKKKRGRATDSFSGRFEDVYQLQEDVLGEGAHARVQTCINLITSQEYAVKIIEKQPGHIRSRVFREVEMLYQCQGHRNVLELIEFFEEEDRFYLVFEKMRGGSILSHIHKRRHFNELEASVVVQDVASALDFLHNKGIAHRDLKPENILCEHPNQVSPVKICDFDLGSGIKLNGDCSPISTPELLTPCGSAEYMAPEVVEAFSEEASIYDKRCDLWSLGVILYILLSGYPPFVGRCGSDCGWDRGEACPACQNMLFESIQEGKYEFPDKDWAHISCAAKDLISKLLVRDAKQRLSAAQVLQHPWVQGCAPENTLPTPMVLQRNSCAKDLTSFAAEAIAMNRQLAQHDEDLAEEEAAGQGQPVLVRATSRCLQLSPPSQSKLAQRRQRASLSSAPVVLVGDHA

[9] = biological target: MAP kinase-interacting serine/threonine-protein kinase 2 (Homo sapiens) (UniProt Q9HBH9); details: at 1 µM
[10] = biological target: Serine/threonine-protein kinase MARK2 (Homo sapiens) (UniProt Q7KZI7); details: at 0.1 µM;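 also: mean percent inhibition of PAR-1Balpha kinase activity, reported from the GSK PKIS screen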
Serine/threonine-protein kinase MARK2 (Homo sapiens), sequence (Q7KZI7 whole entry): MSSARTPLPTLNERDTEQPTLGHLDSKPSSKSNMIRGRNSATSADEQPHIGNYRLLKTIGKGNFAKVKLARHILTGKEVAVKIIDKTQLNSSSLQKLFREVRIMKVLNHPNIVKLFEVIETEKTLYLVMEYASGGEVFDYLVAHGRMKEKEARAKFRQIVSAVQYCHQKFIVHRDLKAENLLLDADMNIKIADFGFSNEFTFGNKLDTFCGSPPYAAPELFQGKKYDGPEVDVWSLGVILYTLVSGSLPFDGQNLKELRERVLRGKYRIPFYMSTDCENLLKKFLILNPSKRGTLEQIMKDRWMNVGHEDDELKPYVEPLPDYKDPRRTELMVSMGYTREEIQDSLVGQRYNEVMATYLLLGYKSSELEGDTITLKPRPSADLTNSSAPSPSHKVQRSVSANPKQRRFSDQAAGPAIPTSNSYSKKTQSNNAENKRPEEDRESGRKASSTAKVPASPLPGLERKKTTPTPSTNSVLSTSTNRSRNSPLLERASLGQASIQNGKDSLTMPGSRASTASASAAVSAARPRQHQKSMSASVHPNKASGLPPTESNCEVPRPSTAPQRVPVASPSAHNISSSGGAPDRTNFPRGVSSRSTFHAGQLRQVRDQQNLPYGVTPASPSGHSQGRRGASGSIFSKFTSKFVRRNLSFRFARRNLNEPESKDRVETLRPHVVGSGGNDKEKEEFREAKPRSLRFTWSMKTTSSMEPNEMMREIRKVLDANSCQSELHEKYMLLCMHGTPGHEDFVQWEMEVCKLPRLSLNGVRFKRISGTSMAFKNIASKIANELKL

MAP/microtubule affinity-regulating kinase 3 (Homo sapiens), sequence (P27448 whole entry, looked up): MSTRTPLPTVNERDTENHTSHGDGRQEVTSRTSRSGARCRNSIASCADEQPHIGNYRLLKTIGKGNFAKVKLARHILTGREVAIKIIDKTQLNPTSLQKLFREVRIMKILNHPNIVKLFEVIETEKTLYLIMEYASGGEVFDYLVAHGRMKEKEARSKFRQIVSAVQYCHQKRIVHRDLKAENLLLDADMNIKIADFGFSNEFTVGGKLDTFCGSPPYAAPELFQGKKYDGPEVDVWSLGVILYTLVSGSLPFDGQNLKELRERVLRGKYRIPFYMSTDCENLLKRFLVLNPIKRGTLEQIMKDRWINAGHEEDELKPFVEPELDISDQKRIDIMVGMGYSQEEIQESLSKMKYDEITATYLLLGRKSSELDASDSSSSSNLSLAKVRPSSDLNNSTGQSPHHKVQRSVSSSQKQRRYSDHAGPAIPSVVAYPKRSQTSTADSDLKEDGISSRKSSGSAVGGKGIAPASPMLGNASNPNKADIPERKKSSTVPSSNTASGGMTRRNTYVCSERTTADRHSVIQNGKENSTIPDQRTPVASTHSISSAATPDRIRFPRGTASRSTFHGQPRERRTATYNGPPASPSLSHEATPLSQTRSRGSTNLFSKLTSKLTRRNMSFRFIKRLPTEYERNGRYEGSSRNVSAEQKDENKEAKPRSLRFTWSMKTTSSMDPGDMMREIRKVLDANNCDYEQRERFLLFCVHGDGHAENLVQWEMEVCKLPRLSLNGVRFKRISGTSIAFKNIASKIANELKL

SMILES	inhibition [1] [%]	inhibition [2] [%]	inhibition [3] [%]	inhibition [4] [%]	inhibition [5] [%]	inhibition [6] [%]	inhibition [7] [%]	inhibition [8] [%]	inhibition [9] [%]	inhibition [10] [%]
Clc1ccc(-c2nn3ncccc3c2-c2ccnc(Nc3ccccc3)n2)cc1	8.43	0.1	1.26	2.47	1.1	0.8	3.07	0.53	1.38	0.74
COc1ccc(-c2cc(-c3c[nH]nc3-c3ccccn3)ccn2)cc1	5.51	2.2	2.28	3.77	8.05	3.19	7.19	2	6.65	2.97
Cc1ccc2c(-c3ccnc(Nc4ccccc4)n3)c(-c3ccc(F)cc3)nn2n1	0.65	1.31	1.67	1.41	5.51	0.98	1.88	0.04	0.75	0.87
Nc1nc(-c2ccc(F)cc2)c(-c2ccc3ncccc3n2)s1	3.12	2.07	2.43	4.85	22.3	4.39	8.56	1.91	5.26	0.92
NS(=O)(=O)c1ccc(N/N=C2\C(=O)Nc3ccc4ncccc4c32)cc1	40.9	11.4	52	50.3	93.4	4	19.4	2.52	20.4	5.97
Nc1ncc(-c2cccc(S(N)(=O)=O)c2)c2scc(-c3ccc(F)c(Cl)c3)c12	5.19	3.07	5.58	5.13	2.9	3.42	4.48	1.7	6.22	0.24
O=S(=O)(CCNCc1ccc(-c2ccc3ncnc(Nc4ccc(OCc5cccc(F)c5)c(Cl)c4)c3c2)o1)c1ccccc1	5.8	3.85	2.5	5.2	3.07	2.9	5.96	0.8	4.95	0.66
CN1CCC(n2cnc(-c3ccc(F)cc3)c2-c2ccnc(Nc3ccccc3)n2)CC1	2.89	0.39	0.51	1.63	3.22	1.8	11.4	1.79	4.18	0.89
c1cc(-c2cnn3nc(N4CCOCC4)ccc23)nc(NC2CC2)n1	12.9	1.01	5.05	8.27	43.9	4.33	19.8	7.65	42.5	0.85
CS(=O)(=O)CCNCc1ccc(-c2ccc3ncnc(Nc4ccc(OCc5ccccc5)c(C(F)(F)F)c4)c3c2)o1	4.16	2.86	3.74	2.98	2.19	2.1	3.92	-0.02	4.64	0.21
CCOc1ccc2c(-c3ccnc(Nc4cccc(C(F)(F)F)c4)n3)cnn2n1	0.96	1.1	1.8	1.46	3.63	2.65	4.31	-0.81	3.49	0.02
Fc1ccc(-c2nn3ccccc3c2-c2ccncc2)cc1	-0.24	0.11	-0.34	3.07	6.94	0.31	3.36	-0.39	3.58	-0.63
Cc1cccc(Nc2ncc(-c3ccccc3)o2)c1	9.41	1.51	6.57	3.78	9.64	1.9	1.76	3.35	8.3	2.22
CCNC(=O)O[C@H]1CN[C@H](C#Cc2cc3ncnc(Nc4ccc(OCc5cccc(F)c5)c(Cl)c4)c3s2)C1	2.72	0.88	1.97	4.18	4.99	2.75	4.73	0.73	5.72	-0.45
CNC(=O)c1cccc(C#Cc2cncnc2Nc2ccc(OCc3cccc(F)c3)c(Cl)c2)c1	23.2	-0.97	0.31	-3.3	-0.86	3.12	26.2	1.92	13.1	-2.05
N#Cc1c(NC(=O)c2ccc(F)cc2)sc2c1CCCC2	1.66	0.11	1.29	0.18	5.26	0.47	1.91	0.57	1.1	0.6
COc1cc(Nc2nccc(Nc3ccc4c(C)n[nH]c4c3)n2)cc(OC)c1OC	9.39	1.78	8	3.21	8.73	2.01	13.5	2.68	19.2	1.57

SMILES	inhibition [1] [%]	inhibition [2] [%]	inhibition [3] [%]	inhibition [4] [%]	inhibition [5] [%]	inhibition [6] [%]	inhibition [7] [%]	inhibition [8] [%]	inhibition [9] [%]	inhibition [10] [%]
c1ccc(-c2nc3n(c2-c2ccc4c(c2)OCO4)CCC3)nc1	4.15	1.03	2.7	2.58	4.77	1.71	3.75	0.98	-0.19	2.71
CC1=C(C(=O)Nc2cc(Cl)c3[nH]ncc3c2)C(c2ccc(C(F)(F)F)cc2)CC(=O)N1 (stereo not given)	9.91	1.64	3.1	5.47	7.81	2.74	7.79	2.19	5.02	1.6
O=C(Nc1n[nH]c2cc(-c3ccc(F)cc3)ccc12)C1CC1	4.76	2	3.26	4.84	8.01	4.85	25.8	1.37	7.23	1.15
Fc1cccc(COc2ccc(Nc3ncnc4sc(-c5ccco5)cc34)cc2Cl)c1	4.54	2.34	3.94	5.07	1.45	1.99	10.1	-0.22	15.1	1.08
COc1ccc(-c2nn3ncccc3c2-c2ccnc(Nc3ccc4c(c3)OCCO4)n2)cc1	1.83	1.34	0.93	-1.54	2.58	0.71	0.14	-0.13	1.25	-1.35
CS(=O)(=O)CCNCc1coc(-c2ccc3ncnc(Nc4ccc(OCc5ccccc5)cc4)c3c2)c1	3.7	1.75	1.07	3.52	6.96	3.46	9.67	3.42	14.1	-0.55
CNC(=O)c1cncc(/C=C/c2ccccc2Cl)c1	-4.55	-0.44	2.25	0.11	-3.52	4.17	23.1	6.83	17.6	1.5
COC(=O)c1sc(-n2cnc3cc(OC)c(OC)cc32)cc1OCc1ccccc1C(F)(F)F	3.04	2.41	4.85	4.31	12.6	3.55	3.3	0.22	-0.04	-1.89
Nc1nc(-c2cccc(Cl)c2)c(-c2ccc3ncccc3n2)s1	6.68	1.87	-0.31	4.19	11.3	3.39	9.69	2.72	7.56	1.01
NS(=O)(=O)c1ccc(Nc2ncc(-c3ccccc3)o2)cc1	12.2	2.7	10.9	1.52	0.94	4.26	21.3	3.92	18.9	2.35
COc1ccc2c(-c3ccnc(Nc4cccc(OC(F)(F)F)c4)n3)cnn2n1	6.67	1.08	3.99	1.72	11.1	3.13	9.47	2.32	8.78	-0.54
FC(F)(F)c1cccc(-c2nn3ncccc3c2-c2ccnc(Nc3ccc4c(c3)OCCO4)n2)c1	3.45	0.66	1.99	1.43	4.99	1.74	3.33	0.83	1.61	-1.11
COc1cc2c(cc1Nc1nc(Nc3ccsc3C(N)=O)c3cc[nH]c3n1)N(C(=O)CN(C)C)CCC2(C)C	7.59	4.25	6.44	6.08	14.8	3.09	6.26	1.36	3.03	1.24
c1ccc(COc2ccc(Nc3ncnc4ccc(-c5ccco5)cc34)cc2)cc1	3.2	0.96	1.77	0.14	-3.64	1.35	5.5	2.49	8.27	-1.72
CC(=O)Nc1cccc(C#Cc2cncnc2Nc2ccc(OCc3cccc(F)c3)c(Cl)c2)c1	4.64	0.9	0.69	1.32	1.11	2.02	15.4	1.16	6.2	-0.32
CCn1cc(-c2ccnc3[nH]ccc23)c(-c2cccc(NC(=O)Nc3ccc(OCc4ccccc4)cc3)c2)n1	2.97	1.33	2.66	-3.14	-3.15	0.36	1.39	-1.1	-0.1	-0.11

Reference: ChEMBL document CHEMBL1961873, “Compounds: GSK PKIS; Assays: Nanosyn kinase panel” (2012)
